Laboratory results as given in PubChem BioAssay (NCATS).
Results filed as inconclusive are left out. Values without a mark were called inactive. Activity calls are given as the source filed them. Calls come from the whole dose curve; as a rule, active = well fitted inhibition curve with a large enough effect; inconclusive = small, poorly fitted or top-dose-only effect; inactive = flat fitted curve, though single readings scatter.

tested on: CRL-7250; experiment: Cytotoxic Profiling of Annotated Libraries Using Quantitative High-Throughput Screening (AID 1296008); conditions: Five cell lines viability, CellTiter-Glo ATP luminescence, 48-72 h; max response: hits give low values; note: nearly all actives have a fitted effect of over 60% in size
Outline: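 Compounds were pin-transferred onto cells and incubated 48 or 72 hr at 37 degree Celsius, 95% humidity. CellTiter-Glo was added, plates sat 10 min at room temperature, then ATP-coupled luminescence was imaged as the viability read-out.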
% is set by controls: 0 for no effect and ±100 for the full control effect; potency is the fitted concentration of half-maximal effect.

Q: For `O=C1C=CC(O)(/C=C/C(=O)OC[C@H]2O[C@@H](Oc3ccc(O)cc3)[C@H](O)[C@@H](O)[C@@H]2O)C=C1`, which max response is on record?
A: 0.651%

Q: How did the max response turn out when `CN1C2CCC1CC(OC(=O)[C@H](CO)c1ccccc1)C2` (some centres undefined) was run?
A: 0.824%

Q: With `Nc1nc2c(c(=O)[nH]1)C[C@@H](CCc1ccc(C(=O)N[C@@H](CCC(=O)O)C(=O)O)cc1)CN2` as the compound, how does the Potency read?
A: 116 nM (active)

Q: For `COc1ccc(/C=C/C(=O)O[C@@H]2[C@@H](O)[C@@H](O)[C@H](O[C@@H]3C=C(CO)[C@H]4[C@H](O[C@@H]5O[C@H](CO)[C@@H](O)[C@H](O)[C@H]5O)OC=C[C@H]43)O[C@H]2C)cc1O`, which max response is on record?
A: 0.875%

Q: How did the max response turn out when `C=C[C@@](C)(O)CC/C=C(\C)C(=O)O[C@@H]1[C@@H]2O[C@]2(C)[C@H]2[C@H](O[C@@H]3O[C@H](CO)[C@@H](O)[C@H](O)[C@H]3O)OC=C[C@@]12O` was run?
A: -6.64%

Q: How did the max response turn out when `CC(C)C(C#N)O[C@@H]1O[C@H](CO[C@@H]2O[C@@H](C)[C@H](O)[C@@H](O)[C@H]2O)[C@@H](O)[C@H](O)[C@H]1O` (some centres undefined) was run?
A: -4.82%

Q: Which max response does the source give for `CC(C)C[C@H](CC(=O)NO)C(=O)N[C@@H](Cc1ccc2ccccc2c1)C(=O)N[C@@H](C)C(=O)NCCN` here?
A: -4.14%

Q: Which max response does the source give for `N#Cc1ccc(C(=O)N2CCC3(CC2)N=C(N)c2c(F)ccc(F)c2N3)cn1` here?
A: -4.2%

Q: With `CC(C)CC(=O)OC1OC=C(CO[C@@H]2O[C@H](CO)[C@@H](O)[C@H](O)[C@H]2O)C2CC(O)C(O)(CO)C12` (some centres undefined) as the compound, how does the max response read?
A: 3.01%
